Among the data in PubChem BioAssay (Tox21) are Potency and outcome values, retold here.

Where “and” joins values, the source holds several entries; their conditions need not be identical. Equal values may be shown once. Inconclusive results are not listed. The source holds several records for some structures; these can differ, active in one and inactive in another. Calls of active or inactive are those of the source. Unless noted, calls follow the shape of the dose curve; as a rule, active = well fitted curve in the direction sought with a large enough effect in the repeat runs; inconclusive = weak or mixed curves; inactive = no such curve, though single readings can be large; an effect the other way counts as inactive or inconclusive.

Test [1] can be described thus: qHTS assay to identify small molecule agonists of the vitamin D receptor (VDR) signaling pathway - cell viability counter screen (AID 743224). Also: nearly all actives have a fitted effect of over 50% in size. Also: potency is read from the fitted curve at half-maximal effect. The gist of the method:
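Here cell health was gauged by luminescent ATP detection (CellTiter-Glo, 30 min RT) in VDR-bla cells that had been incubated with test compounds for 16 h at 37C and 5% CO2.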

A short description of test [2]: qHTS assay to identify small molecule antagonists of the vitamin D receptor (VDR) signaling pathway - cell viability counter screen (AID 743225). Also: nearly all actives have a fitted effect of over 50% in size. The gist of the method: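 VDR-UAS-bla HEK 293T cells were plated and incubated 4 h at 37C, then dosed with compound plus 3 nM (final) 1-alpha,25-dihydroxyvitamin D3 for 16 h. After the 2 h beta-lactamase read, viability in the same wells was read as CellTiter-Glo luminescence after 30 min at room temperature.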
On the technique in general: Quantitative high-throughput screening tests each substance at several concentrations.

A short description of test [3]: qHTS assay to identify small molecule agonists of the NFkB signaling pathway (AID 1159509; active = well fitted curve in the direction sought with a large enough effect in the signal ratio in the repeat runs, not every such curve was filed as active; the % refers to the signal ratio; also: series mostly up to about 61 µM). An outline of the steps:
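After overnight attachment, reporter cells received test compounds, DMSO or positive controls and were incubated 5 hr at 37 C. FRET substrate was then added for 1.5 hr at room temperature before dual-emission fluorescence reading.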

Test [4] can be described thus: qHTS assay to identify small molecule agonists of the NFkB signaling pathway - cell viability counter screen (AID 1159515; calls by dose curve; also: series mostly up to about 61 µM; nearly all actives have a fitted effect of over 55% in size). The gist of the method: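 5 hr compound treatment of NFkB-bla ME-180 cells (2,000/well, seeded overnight beforehand), followed by reporter substrate for 1.5 hr. CellTiter-Glo added afterward; luminescence after 30 min RT.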
Test [5] can be described thus: qHTS assay to identify small molecule agonists of the endoplasmic reticulum stress response signaling pathway (AID 1159516; active = well fitted activation curve with a large enough effect in the signal ratio in the repeat runs, not every such curve was filed as active; the % refers to the signal ratio). The gist of the method: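 Reporter HeLa cells (ESRE-beta-lactamase) underwent 5 hr compound incubation at 37 C and 5% CO2 in quantitative HTS format. Detection followed 2 hr of FRET substrate loading at room temperature.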
Test [6] is described as follows: qHTS assay to identify small molecule agonists of the endoplasmic reticulum stress response signaling pathway - cell viability counter screen (AID 1159517; calls by dose curve;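 also: HeLa cells carrying an ER stress response element beta-lactamase reporter; series mostly up to about 61 µM; nearly all actives have a fitted effect of over 50% in size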). The gist of the method: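 Luminescence readout: CellTiter-Glo, 30 min RT, same wells as the ESRE-bla reporter read. HeLa ESRE-bla, 1,500 cells/well, o/n 37 C; cpd 5 hr 37 C/5% CO2.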
In test [7] the target is Nuclear receptor ROR-gamma (Homo sapiens) (UniProt P51449). The test can be described thus: qHTS assay to identify small molecule antagonists of the retinoid-related orphan receptor gamma (ROR-gamma) signaling pathway (AID 1159521; also: nearly all actives have a fitted effect of over 50% in size; also: potency is read from the fitted curve at half-maximal effect). The gist of the method:
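Tet-on ROR-gamma CHO cells with ROR response element-luciferase reporter; compounds added 2 hr before 1 uM doxycycline induction, then 16 hr at 37 C. Antagonism scored as decreased ONE-Glo luminescence.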

Test [8] can be described thus: qHTS assay to identify small molecule agonists of the AP-1 signaling pathway - cell viability counter screen (AID 1159525; calls by dose curve; also: nearly all actives have a fitted effect of over 55% in size). The gist of the method: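 ME-180 AP-1-bla, 2500 cells/well, Opti-MEM + 0.5% dialyzed FBS; overnight 37 °C; cpd 15-pt titration, 5 h 37 °C; CellTiter-Glo 30 min RT; luminescence read; normalised to TOAB and DMSO controls.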
Test [9] is described as follows: qHTS assay to identify small molecule agonists of the AP-1 signaling pathway (AID 1159526; calls by dose curve; also: potency is read from the fitted curve at half-maximal effect).
Test [10] concerns the target Retinoic acid receptor RXR-alpha (Homo sapiens) (UniProt P19793). The test can be described thus: qHTS assay to identify small molecule agonists of the RXR signaling pathway (AID 1159527; calls by dose curve; also: nearly all actives have a fitted effect of over 35% in size). The gist of the method: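 GeneBLAzer RXR-alpha-UAS-bla HEK 293T cells in 2% charcoal-stripped FBS medium were exposed to compounds for 16 hr at 37 C in agonist mode. Beta-lactamase reporter read as 460/530 nm FRET ratio after 2 hr substrate loading.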

Test [11] in a line: qHTS assay to identify small molecule agonists of the RXR signaling pathway - cell viability counter screen (AID 1159529). Also: nearly all actives have a fitted effect of over 50% in size. Also: potency is read from the fitted curve at half-maximal effect. The gist of the method: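 RXR-alpha-UAS-bla HEK 293T cells in medium with 2% charcoal-stripped FBS were pre-incubated 5 hr, then compound-treated 16 hr at 37 C. Viability was read by CellTiter-Glo luminescence in the same wells as the beta-lactamase assay, with tetraoctyl ammonium bromide as positive control.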

Test [12] can be described thus: qHTS assay to identify small molecule antagonists of the retinoid acid receptor (RAR) signaling pathway - cell viability counter screen (AID 1159551). Also: nearly all actives have a fitted effect of over 35% in size. An outline of the steps:
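Seed C3RL4 cells; next day add compound, then retinol to 1 uM final; incubate 6 h at 37 C; add CellTiter-Glo; read luminescence after 30 min at RT.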

A short description of test [13]: qHTS assay to identify small molecule antagonists of the retinoid-related orphan receptor gamma (ROR-gamma) signaling pathway - cell viability counter screen (AID 1159520). Also: nearly all actives have a fitted effect of over 50% in size. An outline of the steps: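 Tet-on ROR gamma CHO cells (1,000/well) were plated 4 hr, given compounds in DMSO for 2 hr at 37 C, then induced with 1 uM final doxycycline for 16 hr. Viability was read as ATP by CellTiter-Glo luminescence after 30 min.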

Test [14] in a line: qHTS assay to identify small molecule antagonists of the retinoic acid receptor (RAR) signaling pathway (AID 1159552; also: nearly all actives have a fitted effect of over 50% in size; also: potency is read from the fitted curve at half-maximal effect). The gist of the method:
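Retinol signaling pathway inhibitors screened in C3RL4 RARE-luciferase reporter cells seeded overnight at 37 C, then compounds added with 1 uM (final) retinol as pathway substrate. After 6 hr at 37 C, luciferase luminescence read after 30 min at room temperature.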

A short description of test [15]: qHTS assay to identify small molecule agonists of the retinoic acid receptor (RAR) signaling pathway (AID 1159553). An outline of the steps: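 Activation of retinol signaling was monitored via a RARE luciferase reporter in C3RL4 cells. After 6 hr compound treatment at 37 C, detection reagent was added for 30 min at room temperature before luminescence reading.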

Chain of Retinoic acid receptor RXR-alpha (Homo sapiens) (P19793 whole entry, looked up): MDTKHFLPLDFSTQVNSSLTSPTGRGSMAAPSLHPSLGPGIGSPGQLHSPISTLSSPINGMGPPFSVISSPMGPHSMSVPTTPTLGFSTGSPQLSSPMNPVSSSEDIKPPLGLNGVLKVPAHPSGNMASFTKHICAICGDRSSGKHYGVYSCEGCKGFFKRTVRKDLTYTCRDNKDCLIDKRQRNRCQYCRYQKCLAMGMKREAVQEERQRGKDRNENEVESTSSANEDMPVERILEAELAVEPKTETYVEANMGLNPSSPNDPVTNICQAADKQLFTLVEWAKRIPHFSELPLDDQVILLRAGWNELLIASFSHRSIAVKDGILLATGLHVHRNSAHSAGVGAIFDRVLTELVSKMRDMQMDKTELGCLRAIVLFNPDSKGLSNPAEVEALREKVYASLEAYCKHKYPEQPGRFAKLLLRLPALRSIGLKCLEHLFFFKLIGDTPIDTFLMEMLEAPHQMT

Take `O=C(O)CCCCC1CCSS1` (configuration not stated): the Potency result in test [1], in test [6], in [7], in test [10] and in test [11] was “inactive” in each case. Further, the compound was classed as inactive in test [2], in test [3], in test [4], in [5], in test [8] and in test [12]. Moreover, the Potency in test [9] is 27.5 µM (active) and inactive.
For the compound `COc1cc(O)c(C(=O)c2ccccc2)cc1S(=O)(=O)O`, the Potency result in test [1], in test [6], in test [7], in test [9], in test [10] and in test [11] was “inactive” throughout. The Potency result in test [14] was “inactive”. The compound was called inactive in test [2], in [3], in [4], in test [13], in test [8] and in [12].
Take `C=CCOC(=O)CC(C)C`: the Potency result in test [1], in test [6], in test [7], in test [9], in test [11] and in test [14] was “inactive” each time. Further, the call in [2], in test [3], in [4], in test [5], in test [8] and in [12] was inactive.
Take `C[C@]12C=CC(=O)C=C1CC[C@@H]1[C@@H]2C(=O)C[C@@]2(C)[C@H]1CC[C@]2(O)C(=O)CO`: the Potency entry in test [1], in [6], in [7], in test [9], in test [11] and in [14] was “inactive” in each case. Moreover, in [15], the Potency result was “inactive”. The call in test [2], in test [3], in test [4], in test [5], in test [13] and in test [8] was inactive. Besides, the outcome in test [12] was inactive.
`CCn1cc(C(=O)O)c(=O)c2ccc(C)nc21`: the Potency result in test [1], in [6], in [7], in test [9], in test [10] and in test [11] was “inactive” each time. In test [14], the Potency result was “inactive”. Further, the compound was classed as inactive in test [2], in test [3], in [4], in test [5], in [13] and in test [8]. In test [12], the compound was called inactive.
With `C#C[C@]1(O)CC[C@H]2[C@@H]3CCc4cc(O)ccc4[C@H]3CC[C@@]21C`, the Potency result in test [1], in test [6], in test [9], in test [10], in [11] and in test [14] was “inactive” throughout. Moreover, in test [15], the Potency result is “inactive”. Besides, the compound was called inactive in [2], in test [3], in [4], in test [13], in test [8] and in [12]. For the same compound, in test [7], the Potency was 30.4 µM (active) and inactive.
In the case of `CC(=O)OC/C=C(C)/C=C/C=C(C)/C=C/C1=C(C)CCCC1(C)C`, the Potency entry in test [1], in [6], in [7], in test [9] and in test [11] was “inactive” each time. The compound was called inactive in test [2], in test [3], in test [4], in test [5], in [13] and in [8]. Moreover, the compound was classed as inactive in test [12].
In the case of `COC1=CC(=O)C[C@@H](C)[C@]12Oc1c(Cl)c(OC)cc(OC)c1C2=O`, the Potency result in test [1], in test [6], in [9], in test [10] and in test [11] was “inactive” each time. Also, the result in test [2], in test [3], in [4], in test [5], in [8] and in test [12] was inactive. For the same compound, the Potency in [7] was 8.56 µM (active) and 19.3 µM (active) and inactive; in test [14] it was 9.6 µM (active).
As for `COc1ccccc1NC(=O)CC(C)=O`, the Potency result in test [1], in [6], in test [7], in [9], in test [10] and in test [11] was “inactive” in each case. Besides, the Potency entry in test [14] and in test [15] was “inactive” each time. The compound was called inactive in test [2], in test [3], in test [4], in [5], in test [13] and in test [8]. For the same compound, the compound was called inactive in test [12].
`O=C1OC(c2ccc(O)cc2)(c2ccc(O)cc2)c2ccccc21`: the Potency is 48.7 µM (active) and inactive in test [1]; 8.57 µM (active) and inactive in test [7]; 19.4 µM (active) and inactive in test [11]; 48.6 µM (active) and inactive in test [14]. Further, the compound was classed as inactive in test [2], in test [3], in test [4], in [5], in test [13] and in test [8]. Also, in [12], the compound was classed as inactive. Besides, the Potency entry in [6] and in [15] was “inactive” in each case.
